Insulin prom inh – inhibitors of insulin promoter-driven GFP, primary screen, imaging, TRM-6 cells (human fetal islet line), eGFP reporter, cell count | inhibition, % at 2 µM | reporter expression induced with tamoxifen | hit rate 0.9% among 130,000;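 active = inhibition above the mean plus 3 SD, with well images judged a real hit on visual review, cut at about 60% in these data, passing the limit was not always enough; inconclusive = inhibition over the cutoff but images rejected on review; inactive = inhibition not above the cutoff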
Cl transport mod – KCC2 cotransporter modulators, thallium flux, primary screen, cell-based, HEK293 KCC2, FluoZin-2 fluorescence, MLSMR; hit rate 2.2% among 190,000; KCC2 cells, thallium flux FluoZin-2 fluorescence; B-score of Tl+ flux slope (higher = more flux/activation; lower = inhibition) at 10 µM;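 active = thallium flux slope and its plate-corrected score both differing from the plate sample mean at a set confidence after two filtering rounds, in either direction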;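 also: slope of fluorescence scaled to starting intensity during 10 to 20 s after thallium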
Target sequence (Q9H2X9 whole entry, looked up): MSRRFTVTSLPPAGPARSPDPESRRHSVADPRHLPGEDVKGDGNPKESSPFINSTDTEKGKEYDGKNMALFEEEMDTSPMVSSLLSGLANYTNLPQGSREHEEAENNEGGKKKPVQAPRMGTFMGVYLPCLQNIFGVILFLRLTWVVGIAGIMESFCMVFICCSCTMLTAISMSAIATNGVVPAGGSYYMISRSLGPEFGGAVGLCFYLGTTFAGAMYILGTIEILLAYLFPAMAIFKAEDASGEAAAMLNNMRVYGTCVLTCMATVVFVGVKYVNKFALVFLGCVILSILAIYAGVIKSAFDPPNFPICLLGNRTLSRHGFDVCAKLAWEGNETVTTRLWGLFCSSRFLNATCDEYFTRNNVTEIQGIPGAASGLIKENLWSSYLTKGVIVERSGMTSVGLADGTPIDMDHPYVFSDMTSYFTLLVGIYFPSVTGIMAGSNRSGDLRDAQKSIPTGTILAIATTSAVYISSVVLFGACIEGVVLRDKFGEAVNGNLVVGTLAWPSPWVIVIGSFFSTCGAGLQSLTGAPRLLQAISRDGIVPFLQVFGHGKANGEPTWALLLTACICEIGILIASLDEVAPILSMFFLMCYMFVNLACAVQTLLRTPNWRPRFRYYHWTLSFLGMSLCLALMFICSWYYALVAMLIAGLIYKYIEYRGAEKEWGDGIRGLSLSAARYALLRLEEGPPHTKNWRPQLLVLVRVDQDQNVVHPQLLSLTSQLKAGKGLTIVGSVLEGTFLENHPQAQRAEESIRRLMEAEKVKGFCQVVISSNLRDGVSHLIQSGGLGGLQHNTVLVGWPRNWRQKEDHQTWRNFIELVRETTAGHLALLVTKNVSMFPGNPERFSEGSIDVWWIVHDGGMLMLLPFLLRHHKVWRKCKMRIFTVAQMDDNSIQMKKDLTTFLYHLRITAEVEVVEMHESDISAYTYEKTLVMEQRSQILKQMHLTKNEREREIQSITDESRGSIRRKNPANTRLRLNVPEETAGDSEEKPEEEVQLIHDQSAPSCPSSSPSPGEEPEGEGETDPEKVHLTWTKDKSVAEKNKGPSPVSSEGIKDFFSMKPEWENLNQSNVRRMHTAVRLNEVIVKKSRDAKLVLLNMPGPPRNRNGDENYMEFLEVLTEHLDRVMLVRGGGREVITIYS
Insulin prom up – insulin promoter activators in MIN6 cells, imaging, high-content screening, mouse beta cells. MIN6 insulin promoter-GFP reporter; hits give high values. z-score at 5 µM. hit rate 0.3% among 190,000;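 active = z-score above 3 at 5 µM with at least 500 cells counted in the well; inconclusive = wells under 500 cells, flagged as cytotoxic or low count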
WT yeast gro inh – growth inhibition of WT strain, primary screen, mitochondrial fusion inhibitor project, WT and mutant strains, chemical genetic; mitochondrial fusion phenotypic screen; inhibition, % at 10 µM; hit rate 2.1% among 190,000; AID 1362, 2008; in the data active = inhibition above about 58%; tested in S. cerevisiae
ROMK mod – ROMK potassium channel modulators, primary screen, cell-based, thallium flux, MLSMR library. Tet-inducible ROMK, thallium flux fluorescence; actives lie on both sides. hit rate 2% among 130,000. B-score at 10 µM. ATP-sensitive inward rectifier potassium channel 1 (Homo sapiens), P48048;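 active = signal ratio slope over the read window, or its plate-corrected B-score, at least 3 SD from the plate mean, either direction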;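 also: B-score of the F/F0 ratio slope over 7 to 12 s after thallium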
Lmaj promast – Leishmania major promastigote growth inhibition, primary screen. Leishmania major promastigotes, resazurin fluorescence viability. inhibition, % at 10 µM. hit rate 9% among 200,000. AID 1063, 2008; in the data active = inhibition above about 50%;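 also: promastigotes grown with compound for 44 hours at 28 °C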
KCC2 sec1 – KCC2 modulators in sodium-free buffer, confirmation, cell-based, HEK293 KCC2, thallium flux, secondary assay. FluoZin2 fluorescence; hits give high values. AID 1713, 2009. normalised thallium flux (F/F0 slope) at 10 µM. shares compounds with Cl transport mod. hit rate 15% among 3,700;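 active = thallium flux slope above the same plate's solvent-only control mean plus 3 SD; inconclusive = the two replicate wells disagree; inactive = no significant difference from solvent-only control wells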
KCC2 bumet counter – thallium flux persisting under bumetanide in KCC2 cells, confirmation, counter-screen for KCC2 modulator project, cell-based, HEK293 KCC2, FluoZin2, secondary assay 3; shares compounds with Cl transport mod; HEK293-KCC2 + bumetanide/ouabain; hits give high values; normalized thallium flux at 10 µM; hit rate 49% among 3,700; AID 1714, 2009;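 active = thallium entry rate above the same plate's blocked-transporter control wells by more than 3 SD; inconclusive = the two repeat wells disagree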;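 also: raw slope of fluorescence over initial fluorescence between 10 and 20 s after thallium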
KCC2 secondary2 – KCC2 modulators without ouabain present, confirmation, cell-based, HEK293 KCC2, thallium flux, FluoZin2, secondary assay 2; hit rate 23% among 3,700; shares compounds with Cl transport mod; thallium flux FluoZin2 fluorescence; actives lie on both sides; F/F0 rise rate, 10–20 s post-thallium; normalized thallium flux at 10 µM;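 active = thallium flux slope more than 3 SD above or below the plate's solvent-only control mean, mostly below; inconclusive = the two repeat wells disagreed; inactive = no significant shift from solvent-only controls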;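 also: raw slope with 0.1% DMSO as baseline and bumetanide as block control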
HEK293 Tl flux – thallium flux modulation in parental HEK cells, confirmation, counter-screen for KCC2 modulator project, cell-based, counterscreen 1. HEK293 parental cells, thallium flux FluoZin2, ouabain; baseline-ratio fluorescence slope, 10–20 s after thallium. thallium flux rate (normalised fluorescence) at 10 µM. hit rate 46% among 3,700. shares compounds with Cl transport mod;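 active = thallium flux rate significantly above the same plate's solvent-only control wells, beyond their mean plus 3 SD; inconclusive = the two replicate wells gave conflicting results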
KCC2 retest ouab – KCC2 inhibitors and activators, ouabain retest, confirmation, HEK-KCC2 cells; hit rate 48% among 3,700; raw Tl+ flux slope (below DMSO = inhibition, above = activation) at 10 µM; HEK293-KCC2, thallium flux FluoZin2 fluorescence; bidirectional: low = inhibitor, high = activator; shares compounds with Cl transport mod; AID 1717, 2009;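 active = thallium flux slope beyond 3 SD from same-plate DMSO control mean in most replicates, usually higher, sometimes lower; inconclusive = repeat tests gave conflicting results; inactive = no significant difference from controls in most replicates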;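 also: slope of initial-normalized fluorescence between seconds 10 and 20 after thallium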
HEK293 Tl flux2 – native HEK Tl+ uptake effects, second counter-screen – HEK cells, counterscreen 2, counter-screen for KCC2 modulator project, confirmation. HEK293 parental, thallium flux FluoZin-2 fluorescence slope. AID 1718, 2009. thallium flux slope at 10 µM. hit rate 33% among 3,700. shares compounds with Cl transport mod;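 active = thallium flux slope above the same plate's solvent-control mean plus 3 SD in both duplicate wells; inconclusive = duplicate wells that disagreed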;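 also: run without ouabain in cells lacking the KCC2 cotransporter; slope of fluorescence scaled to its starting value between 10 and 20 s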
Numbers without * were called inactive; i = inactive; ? = inconclusive; . = no result given. The list is not random: actives were taken first. Their share in the collection is about 12%.

SMILES | Insulin prom inh | Cl transport mod | Insulin prom up | WT yeast gro inh | ROMK mod | Lmaj promast | KCC2 sec1 | KCC2 bumet counter | KCC2 secondary2 | HEK293 Tl flux | KCC2 retest ouab | HEK293 Tl flux2
CCOC(=O)CNC(=O)N1CCCC(CNS(=O)(=O)Cc2ccccc2)C1 (stereo not given) | . | 0.0452 | -0.29 | -1.4 | 0.375 | -2.8 | . | . | . | . | . | .
CC(C)N(C(=O)CSc1nc2c([nH]1)c(=O)n(C)c(=O)n2C)c1ccccc1 | . | -3.68* | 0.18 | 2.6 | . | -2.1 | 0.01 | 0.00643 | 0.0303 | 0.00779 | 0.019 | 0.0103
Cc1ccc(-n2c(CNc3ccc(C)c(Cl)c3)n[nH]c2=S)cc1 | . | 3.46* | -0.26 | 54.2 | 0.305 | 12.4 | 0.00938 | 0.0844* | 0.0319 | 0.0111* | 0.0277 | ?
O=C(N/N=C/c1ccc(Br)s1)c1cccs1 | . | 112* | . | . | . | . | 0.014* | 0.086* | 0.0338 | 0.0405* | 0.0491* | 0.0336*
Cc1ccc(C)c(/C=C/C(=O)c2ccccc(=O)c2O)c1 | -207.1 | 40.4* | 0 | 8.7 | -2.07 | 99.4* | 0.00614 | 0.067* | 0.0607* | 0.0623* | 0.0618* | 0.0513*
O=c1[nH]c(N/N=C/c2cc3c(cc2[N+](=O)[O-])OCO3)nc2ccccc12 | . | . | -0.16 | . | . | . | . | . | . | . | . | .
Cc1ccc(C(=O)CSc2nc3c([nH]2)c(=O)n(C)c(=O)n3C)cc1 | -9.1 | -0.891 | -1.15 | -16.8 | 0.0415 | -6.0 | . | . | . | . | . | .
CCN(C(=O)CSc1ncccc1C(=O)O)C1CCCCC1 | . | 0.0988 | 0.1 | 12.4 | 0.202 | -6.5 | . | . | . | . | . | .
COCCNc1nc2nonc2nc1N(C)Cc1cccc2cnccc12 | 20.0 | -3.14* | -0.81 | -12.9 | . | 1.4 | 0.00662 | 0.00486 | 0.0278 | 0.00791 | ? | 0.0115
COc1ccccc1NS(=O)(=O)c1cccc2cccnc12 | . | 2.68* | -0.59 | -4.4 | . | -1.2 | 0.00925 | 0.014* | 0.0348 | ? | 0.0229 | ?
Cc1ccccc1-c1nnc(SCC(=O)Nc2cccc(C)c2C)o1 | -9.7 | -4.75* | 0.1 | -1.3 | . | -1.7 | 0.0169 | 0.00416 | 0.0277 | 0.00711 | 0.0143 | 0.0103
Cc1cnc(SCc2cnc(C)nc2N)nc1 | -5.0 | -0.00686 | . | -28.3 | 0.0967 | -5.3 | . | . | . | . | . | .
Cc1sc(NC(=S)NC(=O)c2ccco2)c(C#N)c1C | . | 22.4* | 0.06 | 12.2 | 0.919 | -2.6 | 0.006 | 0.0223* | ? | 0.0227* | 0.0303* | 0.0192*
CC1CC(C)CN(C(=O)CCc2ccccc2)C1 (stereo not given) | 7.1 | -0.355 | -1.51 | 8.2 | -0.518 | -1.8 | . | . | . | . | . | .
O=C(NC(=S)Nc1ccccc1O)c1ccc(Cl)cc1Cl | 26.7 | 5.25* | . | 71.1 | 0.575 | -2.0 | 0.00744 | 0.0128* | 0.0326 | 0.013* | ? | 0.0133*
COc1ccc(S(=O)(=O)N2CCC(C(=O)N3CCc4ccccc4C3)CC2)cc1C | 18.9 | -3.53* | -1.28 | 28.4 | -2.2 | -0.9 | 0.00698 | 0.00486 | 0.0244* | 0.00758 | 0.0149* | 0.0105
Cc1cc(C(=O)N2CCN(C(=O)C3CCCO3)CC2)no1 (stereo not given) | 25.0 | -0.516 | . | 8.6 | 0.458 | -5.0 | . | . | . | . | . | .
Cc1cccc(NC(=S)NNC(=O)c2ccccc2OC(F)F)c1 | 7.1 | 13.3* | -0.17 | 9.5 | -0.0105 | -0.1 | 0.00913 | 0.0265* | 0.0303 | 0.0117* | ? | 0.0111*
C(=N\Nc1nc(-c2ccccc2)cs1)/c1cccnc1 | -30.4 | -3.61* | -0.37 | 33.5 | . | 91.1* | 0.00563 | 0.00507 | 0.0248* | 0.0072 | 0.0156* | 0.01
Cc1nn(CCC#N)c(N)c1C1(O)C(=O)Nc2c(Cl)cc(Cl)cc21 (stereo not given) | . | 0.851 | -0.16 | . | . | . | . | . | . | . | . | .
CCOC(=O)C1CCCN(CC(O)COCc2ccc3c(c2)OCO3)C1 (stereo not given) | 26.7 | 0.343 | -0.07 | -14.6 | -0.188 | 19.0 | . | . | . | . | . | .
Cc1ccc(NC(=O)CCn2cnc3ccccc3c2=O)cc1Cl | . | -0.42 | . | -7.3 | -0.441 | -4.0 | . | . | . | . | . | .
O=C(NCc1ccc2c(c1)OCO2)c1ccc(COc2cccc(Cl)c2)o1 | . | -6.92* | 0 | 69.2* | . | -2.1 | 0.00789 | 0.00484 | 0.0351 | 0.004 | ? | 0.0124
Cc1ccc(-c2cc(-c3n[nH]c(=S)n3C)c3ccccc3n2)cc1 | . | 10.7* | 0.56 | 69.9* | 0.412 | 5.0 | 0.00915 | 0.0444* | 0.0312 | 0.0122* | ? | ?
CCCNC(=O)COC(=O)c1cc2c(=O)n3ccccc3nc2s1 | -138.5 | . | 0.34 | -4.4 | 1.16 | 10.6 | . | . | . | . | . | .
O=C(CSc1nnc(-c2ccccc2F)n1C1CC1)Nc1ccc2[nH]c(=O)[nH]c2c1 | -11.8 | -0.0801 | 0.08 | 4.7 | 0.007 | -3.2 | . | . | . | . | . | .
Fc1ccccc1-c1nc(-c2ccc(Cl)cc2)no1 | -55.8 | 0.0667 | . | . | . | -5.3 | . | . | . | . | . | .
CC1CN(S(=O)(=O)N2CCOCC2)CCN1S(=O)(=O)N1CCOCC1 (stereo not given) | . | 0.172 | -0.84 | -2.7 | 1.31 | 1.7 | . | . | . | . | . | .
O=C(Cn1ncc(Cl)c(Cl)c1=O)N1CCN(Cc2ccccc2)CC1 | i | -0.17 | -4.7 | -17.0 | -1.09 | 39.7 | . | . | . | . | . | .
CCn1ncc(Br)c1C(=O)Nc1ccc(C(=O)OC(C)C)cc1 | -20.7 | 5.25* | . | 20.2 | -0.751 | 3.3 | 0.00813 | 0.0066 | 0.0334 | 0.00741 | 0.0208 | 0.0111

Screens as filed in PubChem BioAssay.
